Screening results deposited in PubChem by Broad Institute.
Most compounds without a hit are left out; they make up all but 3.4% or so of the library.
HSF1 activator – increases HSF-1 driven luciferase reporter signal; activation, % at 9 µM; 300,000 compounds, 1.7% hits; NIH3T3-HGL HSF-1 luciferase reporter, MG132, 8 h; 100% = twice DMSO control signal;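 active means mean replicate activation of at least 50% with a set share of replicates each reaching 50%; inconclusive means only one of those two conditions met; inactive means mean below 50% and too few replicates reaching it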
HSF1 inhib – HSF1 inhibition; NIH3T3-HGL HSE-luciferase, MG132-induced, luminescence 8 h; stronger effect = lower value; 300,000 compounds, 0.77% hits; activity change, negative = inhibition, % at 7.5 µM (by protocol);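 active means more than half of replicate wells show activity change below -50%, luminescence cut by over half; inconclusive means some wells, but at most half, below -50%; inactive means no replicate well below -50%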;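 further: luciferase reports HSF-1 transcriptional activity via heat shock element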
Vif imaging – HIV Vif inhibition; HEK293T cells, Vif self-association by quenched fluorescence, imaging, 24 h; inhibition, % at 7.49 µM; 340,000 compounds, 0.35% hits; AID 602346; in the data active means inhibition above about 50%, passing the limit was not always enough; inconclusive means no clear call, values can overlap the other calls; inactive means below about 31%
esBAF inh – blocks esBAF chromatin remodeling in mouse ES cells. reporter increase, % at 12.5 µM. 350,000 compounds, 2% hits. Bmi1-luciferase knock-in reporter, 24 h; 100% = twice the neutral-well signal; in the data active means activation above about 40%; inconclusive means no clear call, values can overlap the other calls;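 further: a rise in the Bmi1 reporter signal indicates esBAF inhibition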
Of the large screens only hits and unclear results are named; the others gave an inactive call.

Oc1ccccc1C=NNC(=S)NC1CC2C=CC1C2 (stereo unspecified)	esBAF inh 70 (no result: HSF1 activator, HSF1 inhib)
CC(C)c1ccc(N(C(=O)CNC(=O)c2ccco2)C(C(=O)NC2CCCC2)c2ccncc2)cc1 (stereo unspecified)	HSF1 activator 168
COc1ccc(F)cc1C(=O)C1CCCN(Cc2cccn2-c2ccccn2)C1 (stereo unspecified)	HSF1 inhib -64.3
COc1ccc(CN(C)C[C@H]2OCCCC[C@@H](C)Oc3ccc(NS(=O)(=O)c4cn(C)cn4)cc3C(=O)N([C@@H](C)CO)C[C@@H]2C)cc1	none (no result: HSF1 activator, HSF1 inhib, Vif imaging)
C[C@@H]1CCCCO[C@H](CN(C)C(=O)c2ccccc2)[C@H](C)CN([C@H](C)CO)C(=O)c2cc(NS(=O)(=O)c3cn(C)cn3)ccc2O1	none (no result: HSF1 activator, HSF1 inhib, Vif imaging)
CO[C@@H]1CN(C)C(=O)c2cc(NS(=O)(=O)CC(F)(F)F)ccc2OC[C@H](C)N(C(=O)c2ccc3c(c2)OCO3)C[C@H]1C	none (no result: HSF1 activator, HSF1 inhib, Vif imaging)
O=C(Nc1nnc(-c2ccccc2Cl)s1)C1CCN(S(=O)(=O)c2ccc(Cl)cc2)CC1	HSF1 activator 56.0 (no result: esBAF inh)
Cn1cccc1/C=C1\CCC/C(=C\c2cccn2C)C1=O	HSF1 activator 74, esBAF inh 81
CCOCCCn1c(=N)c(C(=O)NCc2ccc3c(c2)OCO3)cc2c(=O)n3ccccc3nc21	none (no result: Vif imaging, esBAF inh)
COc1ccc(C(=O)Nn2c(SCC(=O)N3CCC(C)CC3)nc3ccccc3c2=O)cc1	HSF1 inhib -66
COC(=O)c1cccc(CSc2nc3ccccc3[nH]2)c1	HSF1 activator 54.6 (no result: esBAF inh)
C=CCn1c(=O)c(C(=O)Nc2ccccc2S(N)(=O)=O)c(O)c2ccccc21	esBAF inh 64.6
CCOC(=O)CN1C(=O)S/C(=C/c2cc(C)n(-c3ccccn3)c2C)C1=O	esBAF inh 44.7
CCN(CC)C(=O)CSc1ncnc2sc(C)c(C)c12	HSF1 activator 52 (no result: esBAF inh)
CCc1ccc(C(=O)/C=C/c2cnn(C)c2C)s1	esBAF inh 55
O=C(NC1CCCC1)C(c1ccco1)N(C(=O)c1ccco1)c1ccccc1 (stereo unspecified)	none
COc1ccc(/C(C)=N/NC(=O)CNC(=O)/C=C\c2ccccc2)c(OC)c1	HSF1 inhib -66
c1csc(-c2cn3ccc4ccccc4c3n2)c1	HSF1 activator inconclusive, esBAF inh 72
C[C@@H]1CN([C@@H](C)CO)C(=O)c2cc(-c3cccc(F)c3)cnc2O[C@@H]1CN(C)C(=O)C1CCCCC1	none (no result: HSF1 activator, HSF1 inhib, Vif imaging)
C[C@@H]1CCCCO[C@H](CN(C)Cc2ccc(C(F)(F)F)cc2)[C@H](C)CN([C@H](C)CO)C(=O)c2cc(NC(=O)C3CCCCC3)ccc2O1	none (no result: HSF1 activator, HSF1 inhib, Vif imaging)
C[C@H]1CN([C@@H](C)CO)C(=O)c2cc(NC(=O)C3CCCCC3)ccc2O[C@@H]1CN(C)CC1CC1	none (no result: HSF1 activator, HSF1 inhib, Vif imaging)
O=Nc1[nH]c(=O)c(/C=C(\O)c2ccccc2)nc1NO	Vif imaging 105.9
COc1cc(/C=C(\C#N)C(=O)NCC2CCCO2)ccc1O (stereo unspecified)	none (no result: esBAF inh)
COC(=O)c1cc(S(=O)(=O)NCc2ccc(F)cc2)cn1C	HSF1 inhib -52.7
Cc1sc2ncnc(SCC(=O)NC(C)(C)C)c2c1C	none
O=C1/C(=C/c2ccc(O)cc2)CCc2ccc([N+](=O)[O-])cc21	none (no result: esBAF inh)
C[C@@H]1CN([C@@H](C)CO)C(=O)c2cccc(NC(=O)CCCCCC(=O)Nc3ccccc3N)c2O[C@@H]1CN(C)S(=O)(=O)c1ccc(Cl)cc1	none (no result: HSF1 activator, HSF1 inhib, Vif imaging)
O=C(NCCCn1ccnc1)c1sc2cc([N+](=O)[O-])ccc2c1Cl	esBAF inh 63 (no result: HSF1 activator, HSF1 inhib)
CS(=O)(=O)N1CCc2cc(C(=O)Nc3ccc(Br)cc3)ccc21	esBAF inh 47.6
COc1ccc2cc(-c3cc(C(=O)OCC(=O)NC4CCS(=O)(=O)C4)c4ccccc4n3)ccc2c1 (stereo unspecified)	Vif imaging 52 (no result: esBAF inh)
CN1C(=O)c2cc(NS(=O)(=O)c3ccccc3Cl)ccc2OC[C@@H]2O[C@H](CC(=O)O)CC[C@H]21	none (no result: HSF1 activator, HSF1 inhib, Vif imaging)
Cc1ccnc(NC(=O)c2cc3cc(F)ccc3s2)c1	HSF1 activator 72
Cc1occc1C(=O)N/N=C/c1ccc(-c2ccccc2)cc1	none
COc1ccc(Cl)cc1NC(=O)CN(C)C(=O)Cn1cnc2c1c(=O)n(C)c(=O)n2C	HSF1 inhib -74
Clc1ccc(/C=N/N2CCCCC2)cc1	Vif imaging inconclusive (no result: esBAF inh)
CC(C)NC(=O)N1C[C@H]2[C@@H](c3ccccc31)[C@H](CO)N2C(=O)c1cccnc1	none (no result: HSF1 activator, HSF1 inhib, Vif imaging)
COC(=O)C1C(=O)c2c([nH]c(C(=O)OC3CCCCC3)c2C)CC1C (stereo unspecified)	HSF1 activator 68, esBAF inh 63
c1ccc(-c2cc(N3CCCCC3)ncn2)cc1	esBAF inh 44
O=C(O)CC1=C(Nc2ccccc2)C(=O)N(c2ccccc2)C1c1ccc(F)cc1 (stereo unspecified)	esBAF inh 79
CC(C)c1ccc(C(=O)NC2=NCCS2)cc1	none (no result: HSF1 activator, HSF1 inhib, Vif imaging)
